HEK293 tox: Cytotoxic Profiling in HEK 293 Cell Line of Diverse Libraries Using Quantitative High-Throughput Screening; HEK 293 viability, ATP luminescence (CellTiter-Glo), 48-72 h; Potency, µM (series often up to 115 µM), actives largely listed as inhibitors; 94,000 compounds, 6.6% hits; further: nearly all actives have a fitted effect of over 60% in size
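Cells seeded first (HEK 293, 250 cells/well), then compound added by pintool. Incubation ran 48 or 72 hr at 37 degree Celsius. CellTiter-Glo was added and luminescence imaged after 10 min at room temperature.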
Luciferase inh: Firefly luciferase inhibition profiling of diverse chemical library using quantitative high-throughput screening | purified P. pyralis luciferase, luminescence, biochemical | Potency, µM (series often up to 115 µM), hits mostly inhibitors | Luciferin 4-monooxygenase (Photinus pyralis), P08659 | 76,000 compounds, 2.5% hits; further: nearly all actives have a fitted effect of over 65% in size
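Luminescence read by CCD imaging after purified firefly luciferase (10nM final) was added to substrate buffer holding 10uM D-luciferin and 10uM ATP, pH 7.5, pre-dosed with compound.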
3T3 cytotox: Cytotoxic Profiling in NIH 3T3 Cell Line of Diverse Libraries Using Quantitative High-Throughput Screening. NIH 3T3 viability, CellTiter-Glo ATP luminescence, 48-72 h. Potency, µM (highest dose often 96.7 µM), most hits filed as inhibitors. 94,000 compounds, 4.3% hits; further: nearly all actives have a fitted effect of over 55% in size
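Luminescent ATP readout (CellTiter-Glo, 10 min RT) after 48 or 72 hr compound exposure of NIH 3T3 cells seeded at 400 cells/well in 1536-well format; quantitative HTS.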
GPT2 inhibitor: Primary qHTS assay for inhibitors of Glutamate pyruvate transaminase 2 (GPT2); Alanine aminotransferase 2 (Homo sapiens), Q8TD30; 100,000 compounds, 0.25% hits; Recombinant GPT2, coupled pyruvate oxidase/HRP Amplex Red fluorescence; Potency, µM (series often up to 57.7 µM), most hits filed as inhibitors; further: nearly all actives have a fitted effect of over 60% in size
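Recombinant GPT2 (10ng/uL) with 250uM a-KG and 2mM L-alanine, 30 min at room temperature, in HEPES pH 7.5 buffer. Pyruvate detected by pyruvate oxidase/HRP/Amplex Red fluorescence after 30 min in the dark; AOA (50uM) as positive control.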
hNpr1 antagonist: Natriuretic polypeptide receptor (hNpr1) antagonism - Primary qHTS; Atrial natriuretic peptide receptor 1 (Homo sapiens), P16066; HEK293 hNpr1 GloSensor cGMP, ANP-stimulated luminescence; Potency, µM (titrated, usually from 46.3 µM), usual class: inhibitors; 76,000 compounds, 1.6% hits; calls by dose curve; further: nearly all actives have a fitted effect of over 60% in size
Target sequence (P16066 whole entry, looked up): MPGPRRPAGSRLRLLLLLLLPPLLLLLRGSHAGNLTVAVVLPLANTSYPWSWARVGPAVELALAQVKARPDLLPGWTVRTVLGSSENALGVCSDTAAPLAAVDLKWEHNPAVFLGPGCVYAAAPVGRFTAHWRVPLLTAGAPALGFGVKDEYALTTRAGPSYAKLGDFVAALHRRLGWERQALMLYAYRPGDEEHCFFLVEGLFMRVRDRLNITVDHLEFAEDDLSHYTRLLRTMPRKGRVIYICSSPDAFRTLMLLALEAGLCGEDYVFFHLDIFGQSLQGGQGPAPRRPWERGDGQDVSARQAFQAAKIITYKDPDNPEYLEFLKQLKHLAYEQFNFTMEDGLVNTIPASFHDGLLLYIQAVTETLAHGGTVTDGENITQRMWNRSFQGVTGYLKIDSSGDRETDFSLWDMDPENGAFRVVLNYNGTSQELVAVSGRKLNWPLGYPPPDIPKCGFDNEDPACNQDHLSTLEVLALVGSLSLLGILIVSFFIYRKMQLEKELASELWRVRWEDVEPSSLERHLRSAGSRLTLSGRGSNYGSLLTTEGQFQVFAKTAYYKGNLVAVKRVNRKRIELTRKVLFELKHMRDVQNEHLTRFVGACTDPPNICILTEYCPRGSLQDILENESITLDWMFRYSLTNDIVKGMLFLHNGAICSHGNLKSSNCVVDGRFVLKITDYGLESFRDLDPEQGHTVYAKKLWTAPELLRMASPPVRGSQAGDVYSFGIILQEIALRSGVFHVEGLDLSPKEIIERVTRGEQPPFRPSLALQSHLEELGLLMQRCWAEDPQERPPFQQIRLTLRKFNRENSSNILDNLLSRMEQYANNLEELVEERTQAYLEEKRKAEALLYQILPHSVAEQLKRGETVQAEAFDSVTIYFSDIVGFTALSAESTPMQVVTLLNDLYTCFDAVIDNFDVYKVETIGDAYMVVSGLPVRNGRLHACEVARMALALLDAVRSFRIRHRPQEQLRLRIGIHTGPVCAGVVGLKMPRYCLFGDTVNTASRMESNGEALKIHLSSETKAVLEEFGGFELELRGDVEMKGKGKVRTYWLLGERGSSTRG
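Compound pre-incubated 30 min at room temperature on GloSensor-loaded HEK293 cells stably carrying hNpr1 and the pGS-40F cGMP biosensor. Stimulation uses hNppA at 0.1 nM final; luminescence is taken at baseline and 20 min post-agonist.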
Large screens that a line does not name were inactive. Compounds with a hit are over-represented: about 10% of the library has one in this group of screens. Unless noted, the call rests on the fitted dose curve; in most records, active means well fitted curve in the direction sought with a large enough effect; inconclusive means small, poorly fitted or top-dose-only effect, or another doubt; inactive means no such curve, though single readings can be large; an effect the other way counts as inactive or inconclusive.

N#Cc1ccc(S(=O)(=O)N2CCCCCNC(=O)CC2c2ccccc2)cc1 (stereo not given)	none
CC(C)(C)C(=O)N1CCCC(c2nn(-c3ccc(F)cc3)c(=O)[nH]2)C1 (stereo not given)	none
O=C(Nc1ccccc1Cl)C1CCCN(Cc2cccc(-c3ccc(F)cc3F)c2)C1 (stereo not given)	HEK293 tox 32µM, 3T3 cytotox 35µM (no result: Luciferase inh, hNpr1 antagonist)
COc1cc(F)ccc1CN1CCCC2(Cc3ccccc3CNC2=O)C1 (stereo not given)	HEK293 tox inconclusive, 3T3 cytotox inconclusive (no result: Luciferase inh, hNpr1 antagonist)
COc1ccc2nc([C@H]3CCN(CCCc4ccccc4)C3)[nH]c2c1	HEK293 tox 63µM, Luciferase inh 71µM, 3T3 cytotox inconclusive
CC(C)(C)c1nnc2ccc(C(=O)NCCc3ccccc3)cn12	3T3 cytotox inconclusive (no result: Luciferase inh, hNpr1 antagonist)
C#CCN(C)C(=O)C[C@@H]1c2nc(NC(=O)CCCCC)sc2C[C@@H]2[C@](C)(CO)[C@H](O)CC[C@]21C	none
Cc1nn(-c2ccccc2)c2c1C(C(C)C)N(C1CN(C(=O)NC3CCCC3)C1)C2=O (stereo not given)	none (no result: Luciferase inh, GPT2 inhibitor, hNpr1 antagonist)
CCn1ncc(NC(=O)Cn2ncc3cc(-c4ccc(C(=O)N(C)C)cc4)ccc32)n1	HEK293 tox 45µM, Luciferase inh 6.3µM, GPT2 inhibitor inconclusive
CC(C)c1ccc(CN2CCC3(CC2)OC(=O)N(Cc2ncccn2)C3(C)c2ccccc2)cc1 (stereo not given)	HEK293 tox 40µM, 3T3 cytotox inconclusive
Cc1cc(C)cc(-c2ccc(CN3CCCC(N[S+](=O)([O-])c4ccccc4)C3)cc2)c1 (stereo not given)	HEK293 tox 44.7µM, 3T3 cytotox inconclusive (no result: Luciferase inh, hNpr1 antagonist)
Cc1cc2nc3n(c(=O)c2n1CC(=O)Nc1ccc2c(c1)OCO2)CCCC3	none
Cc1nn(-c2ccc(C(F)(F)F)cc2)c(C)c1[C@@H]1C=C[C@@H](NC(=O)Nc2ccccc2)C1	HEK293 tox 50µM, Luciferase inh 13µM, 3T3 cytotox 32µM, hNpr1 antagonist inconclusive
CNC(=O)N1CCC(C2CCN(C(=O)c3nn(C)c4ccccc34)C2)CC1 (stereo not given)	none (no result: Luciferase inh, hNpr1 antagonist)
CCCCNC(=O)c1cccc(CN2C(=O)CC(c3ccccc3C)C(C(=O)OCC)=C2C)c1 (stereo not given)	HEK293 tox inconclusive, 3T3 cytotox inconclusive
O=C(Nc1ccccc1)c1nnn2c1CN(Cc1ccccc1)C(=O)CC2	3T3 cytotox 100µM
COc1ccccc1-c1cccc(C(=O)N2CCN(C(=O)c3cccc(Cl)c3)CC2)c1	HEK293 tox 39.8µM, 3T3 cytotox inconclusive (no result: Luciferase inh, hNpr1 antagonist)
CN(C)CC1(O)CCCN(Cc2cc3ccccc3n2C)C1 (stereo not given)	HEK293 tox inconclusive, 3T3 cytotox inconclusive
CN(C(=O)C1CC1)C1CCCc2ccccc21 (stereo not given)	HEK293 tox inconclusive, 3T3 cytotox inconclusive
Cc1ccccc1-c1nccc2c(=O)cc(-c3cccnc3)oc12	HEK293 tox 112µM, 3T3 cytotox 25µM
COCCN1CCOC2(CCN([S+](=O)([O-])c3cccc(C)c3)CC2)C1=O	3T3 cytotox 89.1µM
Cc1cccc(NC(=O)Nc2ccc(C)n(CC(=O)O)c2=O)c1	Luciferase inh 16µM
COc1cccc(-c2ncc3c(n2)OCCN(Cc2ccc(F)cc2F)C3=O)c1F	HEK293 tox inconclusive, Luciferase inh 15.8µM
O=C(O)c1ccnc(-c2ccnc(NCc3noc(C4CCCC4)n3)n2)c1	none
COc1ccccc1-c1ccc(CN2CCC(NC(=O)c3ccc(C(F)(F)F)cc3)C2)cc1 (stereo not given)	HEK293 tox 25.1µM, 3T3 cytotox inconclusive (no result: Luciferase inh, GPT2 inhibitor, hNpr1 antagonist)

Screens: PubChem BioAssay, National Center for Advancing Translational Sciences (NCATS)
